Bioassay records deposited in PubChem by NMMLSC.
BoNT F protease = blocks Botulinum neurotoxin F light chain protease; inhibition, % at 10 µM; AID 588497; 360,000 compounds, 0.22% hits; Multiplex microsphere protease cleavage assay, flow cytometry; in the data active = inhibition above about 35%, passing the limit was not always enough; inconclusive = no clear call, values can overlap the other calls; also: plate controls were buffer without enzyme for full effect and enzyme alone for no effect
BoNT-A LC inh2 = inhibitors of Botulinum neurotoxin A light chain protease. inhibition, % at 10 µM. AID 588499. 360,000 compounds, 0.17% hits. multiplex microsphere protease substrate cleavage, flow cytometry; also: plate controls were buffer without enzyme for full effect and enzyme alone for no effect
Autofluor counter = counter-screen for toxin protease inhibitors: compound fluorescence; fluorescence intensity (no concentration beside the values); AID 624483; 360,000 compounds, 3.1% hits; compound autofluorescence counterscreen, microsphere flow cytometry; stronger effect = higher value; in the data active = fluorescence intensity above about 16000; inconclusive = no clear call, values can overlap the other calls
Anthrax LF inh2 = blocks Bacillus anthracis lethal factor protease; P15917; multiplex microsphere protease cleavage assay, LF; inhibition, % at 10 µM; 360,000 compounds, 0.12% hits; AID 588501; also: plate controls were buffer without enzyme for full effect and enzyme alone for no effect
Target sequence (P15917 whole entry, looked up): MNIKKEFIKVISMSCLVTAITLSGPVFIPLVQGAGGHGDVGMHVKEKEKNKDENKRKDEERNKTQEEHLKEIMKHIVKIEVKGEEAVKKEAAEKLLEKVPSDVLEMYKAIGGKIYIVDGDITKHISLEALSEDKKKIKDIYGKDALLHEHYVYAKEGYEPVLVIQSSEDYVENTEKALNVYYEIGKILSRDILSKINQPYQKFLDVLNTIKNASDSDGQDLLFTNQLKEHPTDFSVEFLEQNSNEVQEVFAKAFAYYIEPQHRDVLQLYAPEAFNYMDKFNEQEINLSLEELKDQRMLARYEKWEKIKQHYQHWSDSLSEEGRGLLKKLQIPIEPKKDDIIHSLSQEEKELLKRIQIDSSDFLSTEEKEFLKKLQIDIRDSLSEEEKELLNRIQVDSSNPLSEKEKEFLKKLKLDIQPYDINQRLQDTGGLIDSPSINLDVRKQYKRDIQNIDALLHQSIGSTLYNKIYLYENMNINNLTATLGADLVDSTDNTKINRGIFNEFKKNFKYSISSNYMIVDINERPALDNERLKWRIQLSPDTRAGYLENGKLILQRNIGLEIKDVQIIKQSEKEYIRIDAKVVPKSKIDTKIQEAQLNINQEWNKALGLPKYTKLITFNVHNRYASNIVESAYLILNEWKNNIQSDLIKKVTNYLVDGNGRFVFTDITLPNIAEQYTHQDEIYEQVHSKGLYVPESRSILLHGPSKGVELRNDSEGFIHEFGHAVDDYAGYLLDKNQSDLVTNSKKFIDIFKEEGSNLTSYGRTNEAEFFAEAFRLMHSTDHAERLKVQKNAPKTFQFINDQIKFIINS
Numbers without * were called inactive; ? = inconclusive; . = not tested or not shown. Most compounds without a hit are left out; they make up all but 3.5% or so of the library. Rule as the data show it, unless noted: active = inhibition above about 30%; inconclusive = no clear call, values can overlap the other calls; inactive = below that.

SMILES	BoNT F protease	BoNT-A LC inh2	Autofluor counter	Anthrax LF inh2
CCC(=O)Nc1cc(C(=O)OCC(=O)c2ccccc2Cl)ccc1C	-4.1	-1.4	20188*	-1.5
Cc1cc2cc(CN(CCCO)S(=O)(=O)c3cccc4nsnc34)c(=O)[nH]c2cc1C	2.5	-0.2	22386*	1.5
O=c1cccc2n1CC1CC2CN(Cc2cccc(Cl)c2Cl)C1 (stereo not drawn)	-1.0	-0.3	20838*	0.4
Cn1c(-c2ccccc2)c(C=O)c2ccccc21	-3.2	-0.5	4523	-5.1
CC(=O)CSc1nc(C(F)(F)F)cc(=O)n1-c1ccccc1	-2.7	-0.9	20676*	-1.6
CSc1ccccc1NC(=O)COc1ccc(S(=O)(=O)N2CCCC2)cc1	-5.6	-3.4	22225*	-0.2
CC1(C(=O)NS(=O)(=O)c2cccc(C#N)c2)CCN1C(=O)Cc1ccccc1Cl (stereo not drawn)	0.5	-0.5	3893	0.5
CCOC(=O)CNC(=O)N1CCCC(C(=O)c2ccccc2SC)C1 (stereo not drawn)	0.7	-0.1	2446	0.9
CCn1c(SCC(=O)Nc2cc(C)on2)nnc1-c1cccnc1	-1.5	-1.0	20847*	-1.6
Cc1nc(NC(=O)c2cc3c(s2)CCCCC3)sc1C(=O)N(C)C	9.1	0.5	10711	0.0
COC(=O)C1=CN(c2ccc(OC)cc2)C=C(C(=O)OC)C1c1ccc(C)c([N+](=O)[O-])c1	-3.2	0.6	1987	-0.3
Cc1nc2c(C(=O)NCCC3=CCCCC3)c[nH]n2c(=O)c1Cl	1.5	1.6	23190*	-0.6
CCN(CC)c1ccc(/C=C2\CCC(/C=C(\C#N)C(=O)Nc3ccccc3F)=C2N2CCOCC2)cc1	-18.3	39.8*	3080	9.1
Cc1ccc(Nc2nc(N)nc(CN3CCN(c4ccccc4F)CC3)n2)cc1	-4.3	-0.8	3836	-4.7
O=C(CSc1nnc(Cc2cccs2)n1CCc1ccccc1)N1CCCc2ccccc21	1.2	-0.4	23460*	-1.5
CCC(=O)c1ccc(OCC(O)CN2CCN(c3ccc(F)cc3)CC2)cc1 (stereo not drawn)	4.9	2.7	19445*	-2.4
Cc1ccc(C2C(C#N)=C(N)SC(N)=C2C#N)c(C)c1	71.0*	40.0*	7929	27.8
CC1CCc2cc(F)ccc2N1C(=O)CSc1nnc(-c2cccs2)n1C (stereo not drawn)	-2.8	?	23587*	-3.2
COc1ccc(N(CC(=O)NCCC2=CCCCC2)S(C)(=O)=O)cc1OC	7.4	3.4	22438*	0.3
O=C(NCCc1ccc(Cl)cc1)c1cnc2n(c1=O)CCS2	-6.1	0.2	6120	-0.1
C=CCn1c(Cc2ccc(OCC)cc2)nnc1SCC(N)=O	2.7	0.5	9473	-2.2
CCOc1ncnc2c1sc1nc(C)cc(C)c12	-1.2	1.2	4168	-2.1
CN1CCN(S(=O)(=O)c2ccc3ccccc3c2)CC1	-2.4	-0.3	6375	-6.8
Cc1c([N+](=O)[O-])c(C(=O)NC2CCCCC2)nn1C	-17.3	-1.7	5478	-4.5
CCc1ccc(C2=NN(C(=O)CCC(=O)O)C(c3cccs3)C2)cc1 (stereo not drawn)	3.2	0.3	3126	-17.0
SMILES	BoNT F protease	BoNT-A LC inh2	Autofluor counter	Anthrax LF inh2
O=C(Cc1cccc(C(F)(F)F)c1)NCc1ccc(Cl)cc1	0.2	0.0	2705	-0.4
COc1ccc2c(c1OC)C(=O)OC2CC(=O)c1ccc2c(c1)OCO2 (stereo not drawn)	2.0	?	16170*	2.1
O=C(N/N=C/c1cc(Br)ccc1OC(=O)c1ccc(Br)cc1)c1ccncc1	5.1	0.5	6243	0.3
COc1c(F)c(F)c(C(=O)Nc2ccc(N3CCN(Cc4ccccc4)CC3)cc2)c(F)c1F	-11.1	-3.6	24627*	-10.1
COc1ccc(OC)c(C(=O)c2coc3ccc(O)c(CN(C)C)c23)c1	?	0.7	3315	-1.1
O=C(COc1ccccc1[N+](=O)[O-])N(Cc1ccco1)C1CCS(=O)(=O)C1 (stereo not drawn)	7.8	2.7	5305	-0.1
CC(Sc1nc2ccccc2o1)C(=O)O (stereo not drawn)	-2.5	-1.7	20941*	-0.7
COC(CNC(=O)c1ccc(Cn2c(=S)[nH]c3cc4c(cc3c2=O)OCO4)cc1)OC	-14.1	-2.1	6183	-2.6
CCOC1(C(F)(F)F)NC(=O)N(Cc2ccc(OC)cc2)C1=O (stereo not drawn)	-0.5	0.0	19545*	-7.7
CCCCCCC1CC(C)(/C(C)=N/NC(N)=O)OC1=O (stereo not drawn)	6.4	5.3	18949*	2.1
Nc1[nH]ncc1-c1ccc(Cl)cc1	-4.5	-0.8	4614	-3.5
O=S(=O)(c1cccc2cccnc12)N1CCOCC1	-1.0	0.2	23370*	2.2
O=C(c1ccc(Br)cc1)c1cc(-c2ccccn2)c(N2CCOCC2)s1	4.9	?	19199*	5.5
O=C(Nc1ccccc1)/C(=C\c1ccc(F)cc1)NC(=O)c1ccco1	3.3	0.3	5158	0.3
COC(=O)c1ccc(NC(=O)CSc2nnc(C)n2-c2ccccc2)cc1	13.2	8.9	19301*	-7.6
Cc1nc(C(F)(F)F)c(C(=O)NC(=O)Nc2ccccc2)s1	0.0	-1.1	16731*	-1.2
NC(c1csc(NC(=O)Nc2ccc(OC(F)(F)F)cc2)n1)C1CCCCC1 (stereo not drawn)	-34.9	0.2	2897	-6.4
O=C(CSc1ncn(-c2ccccc2)n1)NCc1ccccc1	-3.8	?	23754*	0.1
COc1ccccc1Nc1ncccc1C(=O)NCc1ccccc1	-3.4	-0.6	20309*	-3.4
COC(=O)c1sc(NC(=O)c2cc3c(s2)CCCC3)nc1C	-7.8	-4.4	25221*	0.1
O=C(Cn1cnc2ccccc21)Nc1ccc2c(c1)OCCCO2	0.5	-0.7	3706	0.7
Cc1cc2occ(CC(=O)Nc3nccs3)c2cc1C(C)C	2.3	?	22242*	-1.6
C/C=C/C=[N+](\[O-])C(C)/C(=N/O)c1ccc(F)cc1 (stereo not drawn)	-4.7	-2.5	16840*	0.7
COC(=O)c1ccc(NCCc2csc(-c3ccc(C)cc3)n2)c([N+](=O)[O-])c1	-55.5	-2.2	4360	-9.0
CCOc1ccc(-n2cnnn2)cc1S(=O)(=O)NCc1ccccc1	-6.5	-0.6	13747	-0.4
SMILES	BoNT F protease	BoNT-A LC inh2	Autofluor counter	Anthrax LF inh2
CCC(=O)Nc1cc(C(=O)OCC(=O)c2ccc(Cl)cc2Cl)ccc1C	-4.9	-0.1	6011	-11.1
Cc1nn(-c2ccc(F)cc2)c2sc(C(=O)N3CCCCCC3)cc12	-4.4	1.6	3283	0.3
C/C(NCCc1ccccc1)=C1/CCOC1=O	7.7	-0.4	3885	3.5
Cc1c(C(=O)Nc2ccccc2)sc2nc(-c3ccccc3)cn12	-1.2	-1.2	23471*	-1.5
CCn1c(NC(=O)c2ccc(COc3ccc(C)cc3[N+](=O)[O-])o2)nc2ccccc21	1.2	1.6	22323*	-1.0
FC(F)Sc1ccc(Nc2ncnc3nc[nH]c23)cc1	-4.5	?	23588*	-3.5
CC(C)NCC(O)COc1cccc2ccccc12 (stereo not drawn)	.	-0.5	.	.
COc1ccc(C)cc1NC(=O)COC(=O)c1ccc2c(c1)OCO2	-7.5	-0.3	2993	-8.9
O=S(=O)(Nc1cccc(S(=O)(=O)N2CCCC2)c1)c1cccc(Br)c1	-1.8	2.3	?	13.1
CCOC(=O)c1c[nH]c2c3c(ccc2c1=O)CCCC3	-7.5	-4.7	21559*	2.4
COc1ccc(CCC(=O)NCCOc2ccccc2Cl)cc1	6.0	-1.0	6971	-8.1
CCCN1C(=O)/C(=C/c2ccc(N3CCCC3)c(C)c2)NC1=S	14.0	11.1	18761*	9.1
